According to PubChem BioAssay (NCI):
“And” between values parts separate entries of the source, which are not always exact repeats. Equal entries are not always repeated. This is part of a sample that, as a whole, favours compounds with a hit. Of some 83,000 tested, about 20% had one in any assay.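 96-well plates, one dose, 48 hours. Percent growth reported; active if below 10.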 The source made the active and inactive calls.

Each compound was assayed on MCF7 breast (assay: NCI-60 one-dose screen, 48 h (100 = growth as untreated, 0 = no growth, -100 = all killed)). Settings: 10 µM unless noted.
For `C=C1C(=O)OC2C1CC(O)/C(C)=C\CCC1(C)OC21` (centres undefined), the growth was 21.9% [100 µM] (inactive) and -83.3% [100 µM] (active).
For `CC(C)=CCC/C(C)=C/CC/C(C)=C/CC/C(C)=C/C=C/C=C(\C)CC/C=C(\C)CC/C=C(\C)CCC=C(C)C`, the growth was 74.5% [100 µM] (inactive) and 28.2% [100 µM] (inactive).
For `C=C1CC(O)C2C(=C)C(=O)OC2C2C(C)C(=O)CC12` (centres undefined), the growth was -76.9% [100 µM] (active) and -61.7% [100 µM] (active).
In the case of `CC12CCC3c4cc(Br)c(O)c(Br)c4CCC3C1CCC2O` (centres undefined), the growth is reported as 5.35% [100 µM] (active) and -48.4% [100 µM] (active).
`CC(=O)NC(CS/N=N/c1nc[nH]c1C(N)=O)C(=O)O` (centres undefined) was tested, and the growth was 28.2% [100 µM] (inactive) and 6.86% [100 µM] (active).
In the case of `COc1cc(Nc2ccc3c(c2)CCC3)nc(OC)n1`, the growth is reported as 22.3% [100 µM] (inactive) and -82.6% [100 µM] (active).
With `CCOc1cc2c(cc1O)/C(=N\N)C[C@@H]1[C@@H]2CC[C@]2(C)[C@@H](O)CC[C@@H]12` the growth was 20.2% [100 µM] (inactive) and -66.9% [100 µM] (active).
`O=[N+]([O-])c1cccc(-c2ncnc(-c3cccc([N+](=O)[O-])c3)n2)c1` was tested, and the growth was 55.1% [100 µM] (inactive) and 68.9% [100 µM] (inactive).
For `CCC1CC(C)C(O)/C=C/C=C/CC(C)OC(=O)CC(O)C(OC)C1OC1OC(C)CC(O)(C(C)=O)C1O` (centres undefined), the growth was 32% [100 µM] (inactive) and 5.08% [100 µM] (active).
For `CC(=O)OC(=C(C#N)C#N)c1nccnc1C(C)=O`, the growth was 106% [20 µM] (inactive) and 75.4% [20 µM] (inactive).
`C=C1C(=O)OC2/C=C(\CO)C(OC(C)=O)CC(O)/C(C)=C/C(OC(=O)C(C)CC)C12` (centres undefined) was tested, and the growth was -87% [100 µM] (active) and -86.7% [100 µM] (active).
`Cc1ccc(NC(=S)C#N)c(C)c1` was tested, and the growth was 48.6% [100 µM] (inactive) and -77.7% [100 µM] (active).
`N#Cc1sc2nc(/C=C3/C=CC=CC3=O)c(O)n2c1N` was tested, and the growth was 30.3% [100 µM] (inactive) and 3.44% [100 µM] (active).
`O=C1NC(=S)NC1C(Cc1ccccc1)c1ccco1` (centres undefined) was tested, and the growth was 19% [100 µM] (inactive) and 3.76% [100 µM] (active).
`CC(=O)Oc1ccc2ccc(=O)oc2c1OC(C)=O` was tested, and the growth was -69.1% [100 µM] (active) and -65% [100 µM] (active).
For `CCCCOC(=O)C1CC[C@H]2[C@@H]3CCc4cc(OC(=O)c5cccc6c(=O)c7ccccc7[nH]c56)ccc4[C@H]3CC[C@]12C` (some centres undefined), the growth was -86.3% [50 µM] (active) and -100% [50 µM] (active).
`CC12NC(=C(C#N)C#N)C(C#N)=C3NC(N)=C(C#N)C(=C31)Oc1ccccc12` (centres undefined) was tested, and the growth was 17.3% [100 µM] (inactive) and -45.9% [100 µM] (active).
With `CCCC(=O)Oc1c2ccsc2c(OC(=O)CCC)c2ccsc12` the growth was -72.6% [100 µM] (active) and -100% [100 µM] (active).
`O=c1[nH]c(=O)n(C2CC(O)C(CO)O2)cc1Br` (centres undefined) was tested, and the growth was 29% [100 µM] (inactive) and -14.9% [100 µM] (active).
`O=c1cc(-c2ccc(O)cc2)oc2cc(O[C@@H]3O[C@H](CO)[C@@H](O)[C@H](O)[C@H]3O)cc(O)c12` was tested, and the growth was 38.3% [100 µM] (inactive) and 0.613% [100 µM] (active).
For `CCOC(=O)CCCOc1cc(-c2ccccc2F)nc2cc3c(cc12)OCO3`, the growth was 14.3% [100 µM] (inactive) and -100% [100 µM] (active).
For `COc1cc([N+](=O)[O-])c(OC)c2c(Nc3ccc(S(=O)(=O)O)c4cc(S(=O)(=O)O)cc(S(=O)(=O)O)c34)cc(C)nc12`, the growth was -88.5% [100 µM] (active) and -100% [100 µM] (active).
In the case of `COc1cc2c(cc1O)Cc1c-2[n+](C)cc2cc(OC)c(OC)cc12`, the growth is reported as 19.5% [100 µM] (inactive) and 0.687% [100 µM] (active).
In the case of `NC(=O)c1[nH]cnc1/N=N/SCC(N)C(=O)O` (centres undefined), the growth is reported as 45.4% [100 µM] (inactive) and 15.8% [100 µM] (inactive).
